From PubChem
These entries were drawn from the full list.
aSyn 5UTR act – Activators working through SNCA 5'UTR binding (MLPCN). alpha-synuclein 5'UTR reporter, activators screen. 300,000 tested, 7.1% active. activity score, % (tested at 7.5 µM), hits read low. AID 1814; in the data active means activity score below about -60%
Active calls of the source: *.

SMILES	aSyn 5UTR act
COc1ccc(CNC(=O)C2COc3ccccc3O2)c(OC)c1 (stereo not given)	-76*
Fc1ccccc1/C=N/Nc1nc(-c2ccccn2)nc2ccccc12	81
Cc1ccc2oc(-c3cccc(NC(=O)Cc4cccs4)c3)nc2c1	-71*
CSc1cccc(CNC(=O)C2CCC(=O)N(Cc3cccc(C(F)(F)F)c3)C2)c1 (stereo not given)	-73*
CN(C)c1ccc(C(=O)/C=C/c2cccnc2)cc1	-167*
Cc1cc(C)c2nc(NNC(=O)c3ccc(S(=O)(=O)N4CCc5ccccc5C4)cc3)sc2c1	75
CCn1cnc2cc(NCc3ccc(OC)cc3)ccc21	-101*
COc1ccc(/C(N)=N/OC(=O)c2ccc3c(c2)OCO3)cc1OC	-87*
COc1ccc(-c2csc(NC(=O)C3=NN(c4ccccc4)C(=O)CC3)n2)cc1	-86*
O=C(COC(=O)CCN1C(=O)/C(=C\C=C\c2ccccc2)SC1=S)Nc1ccc(Br)cc1	65
CC1CCCC2(C1)NC(=S)c1c(sc3c1CCCC3)N2 (stereo not given)	-63*
O=C(NC1CCCCCCC1)c1cccc(Cl)c1	-166*
COc1ccc(C(=O)NC2=NCCS2)cc1	-91*
Cc1ccc(Oc2cc(C)nc(-c3ccccc3O)n2)cc1	-69*
Oc1ccc(-c2nccc(-c3ccc(Cl)cc3)n2)cc1	-84*
Clc1ccc2nnnc(-c3ccccc3)c2c1	-375*
CC(=O)Nc1ccc(-c2csc(Nc3ncccn3)n2)cc1	-89*
O=C1S/C(=C\c2ccc(N3CCOCC3)o2)C(=O)N1c1ccccc1	-96*
Nc1ccc(-c2nc3cc([N+](=O)[O-])ccc3o2)cc1	-146*
Cc1nn(C)c(C)c1C(C)NC(=O)c1cc(COc2ccc(F)c(F)c2)on1 (stereo not given)	-68*
COc1ccccc1N1CCN(C(=O)c2ccc(Cl)c(S(=O)(=O)NCc3ccco3)c2)CC1	-124*
CC(=O)Oc1ccc(Cl)cc1/C=C/c1ccc2ccccc2n1	-259*
CSc1ccccc1OCc1cc(C(=O)NCc2cccc(C)n2)no1	-112*
S=C(Nc1ccc2nsnc2c1)NC1CCCCC1	-163*
c1ccc(-n2nc3c(ccc4cnnc43)[nH]2)cc1	-129*
SMILES	aSyn 5UTR act
COc1cc(CN2CCCCC2)ccc1OCc1ccccc1	-65*
CCN(CC)S(=O)(=O)c1cc(C(=O)Oc2cccc(-c3cnc4ccccc4n3)c2)ccc1OC	-171*
N#C/C(=C\c1ccc(F)cc1)c1nc(-c2ccco2)cs1	-167*
Cn1c(CNc2ccccc2O)nc2ccccc21	-154*
Cc1cccc(NC(=O)c2ccc3c(c2)OCCO3)n1	-84*
CCOC(=O)Nc1nnc(-c2ccc(OC)cc2)s1	-65*
O=C1/C(=C/c2ccncc2)CCC/C1=C\c1ccncc1	-101*
O=C(NCCO)c1ccc2c3n(nc2c1)-c1ccccc1CO3	-105*
O=C(COc1ccc(Br)cc1CO)Nc1ccccc1	-107*
Fc1ccc(Cn2cccc2C2=NC(c3ccccc3)CO2)cc1 (stereo not given)	-88*
O=C1NC(=S)N/C1=C/c1ccc2ccccc2c1	-84*
Cn1c(O)c(C2=c3ccccc3=NC2=O)sc1=Nc1ccc(Cl)cc1	-93*
COc1cccc(C2=CC(c3ccc(N(C)C)cc3)n3ncnc3N2)c1 (stereo not given)	-72*
Cc1ccc(OC(=O)COc2ccccc2C)c(-n2nc3ccccc3n2)c1	-233*
COC(=O)c1ccc(NS(=O)(=O)NC(=O)c2cn(C)c3ccccc23)cc1	-84*
COc1cc(CNCCO)ccc1OCC(=O)Nc1ccc(Br)cc1	-69*
C=C(C)C1CC=C(C)/C(=N/Nc2ccccc2[N+](=O)[O-])C1 (stereo not given)	-144*
Cc1ccccc1NCc1nc2ccccc2n1C	-126*
CC1(C)Cc2c(sc(NC(=O)c3ccco3)c2C#N)CO1	-100*
Cc1cc(NC(=O)/C=C/c2ccccc2)no1	-156*
Cn1c(COc2ccccc2Br)nc2ccccc21	-145*
CN(C)C(=O)c1ccc(-c2cc(C(F)(F)F)nn2C)s1	-152*
O=C(Nc1cccc2ccccc12)c1cnccn1	-96*
C(=N\N1CCN(c2ccccn2)CC1)/c1ccccn1	-115*
COc1cc(CNc2ccc(NC(C)=O)cc2)ccc1OCc1ccccc1C	-122*
SMILES	aSyn 5UTR act
COc1cccc(-c2cc(C(=O)Nc3ccccc3SC)no2)c1	-141*
Cc1ccc2c(c1)C(O)(CC(=O)/C=C/C=C/c1ccccc1)C(=O)N2 (stereo not given)	-112*
COc1ccc(-c2nc3cc(NC(=O)Cc4ccc(OC)c(OC)c4)ccc3o2)cc1	-69*
Nc1cc(C(F)(F)F)ccc1OCC1CCCO1 (stereo not given)	-91*
COc1cc(NC(=O)c2ccc([N+](=O)[O-])o2)ccc1NC(=O)c1cccs1	-82*
O=c1c(O)c(-c2ccc3c(c2)OCO3)oc2ccccc12	-133*
CCN1CCN(c2ccc(NC(=O)c3cccc(F)c3)cc2Cl)CC1	-82*
O=C(CCCc1nc(-c2ccccc2Cl)no1)NC1CCCC1	99
CCOC(=O)C1(Cc2cccc(OC)c2)CCCN(C(=O)CSC)C1 (stereo not given)	-97*
O=C(/C=C/c1ccc(O)cc1)c1ccccc1	-118*
Cc1nc2cc(NC(=O)N3c4ccccc4CC3C)ccc2o1 (stereo not given)	-104*
CN1C2CCC1/C(=C\c1ccccc1)C(=O)/C2=C\c1ccccc1	-185*
Nc1ncccc1OCc1ccc(Br)cc1	-159*
CC(=O)c1sc(NC(=O)c2ccc(F)c(F)c2)nc1C	-159*
CC(Oc1ccc(Cl)cc1Cl)c1nc(-c2ccccn2)no1 (stereo not given)	-129*
Cc1ccc(OCC(=O)O/N=C(\N)c2ccccn2)cc1C	-99*
O=C(O)c1cccc(COc2ccc(CO)cc2Cl)c1	105
C/C(=N\Nc1cc(N2CCOCC2)ncn1)c1ccccc1	-79*
CCc1ccc(CNC(=O)Cc2ccc(NC(=O)C3=C(C)OCCS3)cc2)cc1	66
O=C(c1ccccc1)N1C(=O)C(c2ccccc2)Oc2ccccc21 (stereo not given)	82
COc1ccc2nc(SCC(=O)c3ccco3)[nH]c2c1	-105*
O=[N+]([O-])c1ccccc1/C=N/N1CCN(c2ccccn2)CC1	-79*
COc1ccc(NC(=O)c2cc(C)on2)cc1	-106*
CCCOc1ccc(-c2csc3nc[nH]c(=O)c23)cc1	-159*
C[C@@H]1C=CC(=O)O[C@@H]1c1ccc(Cl)cc1	-194*
SMILES	aSyn 5UTR act
c1ccc(C2CSc3ccccc3N2)cc1 (stereo not given)	-196*
CCOC(=O)CCS(=O)(=O)c1nc(-c2ccccc2)cc(C(F)(F)F)n1	-129*
O=C(/C=C/Nc1ccccc1)c1ccc(Oc2ncccn2)cc1	-244*
COc1ccc(NC(=O)c2cc(-c3ccccc3)on2)cc1	-77*
O=C1C(C=NCc2ccco2)=C(O)c2ccccc21	-141*
CCOc1ccc(N=C(/C(C(=O)C(=O)N2CCOCC2)=C(/O)c2ccccc2)c2ccccc2)cc1	-203*
O=C(Nc1cccc(Cl)c1)c1ccc(Cn2cc(Cl)cn2)cc1	-70*
COc1ccnc(N2CCN(c3ccccc3)CC2)c1C#N	-80*
Cc1cc(COc2ccccc2)oc1C(=O)O	-108*
O=C1/C(=C/c2ccccc2[N+](=O)[O-])COc2ccccc21	-114*
CC1CCN(c2ccc(-c3ccc(NC(=O)C(F)(F)F)cc3)nn2)CC1	71
CC(=O)CSc1ccc(-c2nc3cc(C)c(C)cc3[nH]2)cn1	121
Cc1ccc(-n2ncc3ccccc3c2=O)cc1Cl	-143*
CCn1cnc2cc(NCc3ccc(Br)cc3)ccc21	-140*
COc1ccc(C(=O)/C=C/Nc2ccccn2)c(OC)c1	-160*
Cc1ccc(-n2c(=S)[nH]c3c(oc4ccccc43)c2=O)cc1	-100*
